This is a sample that favours compounds with a hit; in the whole collection about 3% have one here.
SENP8 block-1: SENP8 (human) protease inhibition; Q96LD8; recombinant SENP8, Nedd8 substrate fluorescence; inhibition, % at 20 µM; actives 0.64% (n = 360,000); AID 602440; in the data active means inhibition mostly above about 40%, no sharp cut-off; inactive means mostly below about 27%
Target sequence (Q96LD8 whole entry, looked up): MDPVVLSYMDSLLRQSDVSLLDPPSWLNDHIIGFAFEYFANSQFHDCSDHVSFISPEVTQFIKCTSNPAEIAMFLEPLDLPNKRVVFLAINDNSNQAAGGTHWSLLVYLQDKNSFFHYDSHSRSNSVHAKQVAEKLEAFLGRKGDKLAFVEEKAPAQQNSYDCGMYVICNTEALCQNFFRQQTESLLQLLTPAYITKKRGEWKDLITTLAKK
TRAIL sens C8: sensitizes caspase-8 expressing cells to TRAIL; NB7+C8 cells + TRAIL, ATPlite viability luminescence; inhibition (viability loss, TRAIL sensitization), % at 10 µM; actives 1% (n = 360,000); AID 624354;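 active means compounds causing at least 50% loss of cell viability in the single-dose screen, relative to plate controls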
SENP7 block: SENP7 protease inhibition; inhibition, % at 5 µM; AID 434973; Q9BQF6; actives 1.5% (n = 330,000); recombinant SENP7, Z-RLRGG-aminoluciferin luminescence, 40 min;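 active means inhibition above about 50% at the single test dose, limit read from the data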
Target sequence (Q9BQF6 706-1050 limits assumed): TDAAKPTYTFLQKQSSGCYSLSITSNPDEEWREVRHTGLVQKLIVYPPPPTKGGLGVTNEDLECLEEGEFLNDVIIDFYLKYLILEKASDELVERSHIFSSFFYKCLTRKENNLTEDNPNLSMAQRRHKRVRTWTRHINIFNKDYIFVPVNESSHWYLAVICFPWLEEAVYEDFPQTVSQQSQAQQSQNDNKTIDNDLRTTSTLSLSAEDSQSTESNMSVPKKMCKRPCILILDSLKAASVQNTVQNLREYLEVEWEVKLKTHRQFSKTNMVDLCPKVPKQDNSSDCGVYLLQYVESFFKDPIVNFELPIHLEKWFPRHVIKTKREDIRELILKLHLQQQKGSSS
PPC-1+TRAIL kill: compounds killing PPC-1 cancer cells with TRAIL present (potentiator screen, no TRAIL-free arm) | actives 0.41% (n = 220,000) | cell killing (% activity), % at 4 µM or 5 µM | PPC-1 cells + TRAIL, ATPLite viability luminescence | AID 1443;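 active means cell killing above 50% in the first pass at 4 µM, then a duplicate retest at 5 µM averaging 50% or more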
SENP6 inh: blocks the human protease SENP6; AID 2599; Recombinant SENP6 catalytic domain, aminoluciferin luminescence; inhibition, % at 10 µM; Q9GZR1; actives 1.8% (n = 330,000);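 active means inhibition above about 50% at the single tested dose, limit read from the data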
SENP8 block-2: inhibitors of human SENP8 protease. purified SENP8, Z-RLRGG-aminoluciferin cleavage, luminescence. inhibition, % at 10 µM. actives 1.2% (n = 330,000); in the data active means inhibition above about 50%
SENP8 conf: human SENP8 inhibition, confirmed; shares compounds with SENP7 block; Recombinant SENP8, Z-RLRGG-aminoluciferin luminescence, 60 min; inhibition, % at 12.5 µM; actives 40% (n = 6,200);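 active means mean inhibition across replicates above about 50%, limit read from the data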
SENP6 conf: human SENP6 inhibition, confirmed. shares compounds with SENP7 block. recombinant SENP6, Z-RLRGG-aminoluciferin luminescence. inhibition, % at 12.5 µM. actives 58% (n = 6,200). AID 488915
SENP7 confirm: human SENP7 inhibition, confirmed; shares compounds with SENP7 block; recombinant SENP7, Z-RLRGG-aminoluciferin luminescence, 40 min; inhibition, % at 12.5 µM; actives 69% (n = 6,200); AID 488917
Casp3 select: caspase-3 inhibition (SENP selectivity assay) | purified caspase-3, Z-DEVD-aminoluciferin luminescence, 60 min | actives 60% (n = 6,200) | shares compounds with SENP7 block | inhibition, % at 12.5 µM;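 active means mean inhibition above about 50%, limit read from the data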
SENP luc ctr: interferes with luciferase luminescence in SENP counter-screen; shares compounds with SENP7 block; Pre-incubated SENP8/Z-RLRGG-aminoluciferin, luciferase luminescence interference; inhibition, % at 12.5 µM; actives 39% (n = 6,200); AID 488919;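 active means mean inhibition above about 50% when retested at one dose, limit read from the data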
A number is an active result; – = inactive; · = not tested or not shown; ! = not confirmed by another sample.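 How the source made its calls, unless noted: active means mean inhibition above about 50% in the one-dose retest (limit read from the data); inactive means the rest.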

SMILES | SENP8 block-1 | TRAIL sens C8 | SENP7 block | PPC-1+TRAIL kill | SENP6 inh | SENP8 block-2 | SENP8 conf | SENP6 conf | SENP7 confirm | Casp3 select | SENP luc ctr
CCOC(=O)/C(=N\Nc1ncnc2ccccc12)c1ccc(OC)cc1 | – | – | 65 | · | 77 | 74 | – | 70 | 90 | – | –
COc1ccc(-c2oc3ccc(-c4cc(OC)c(OC)c(OC)c4)cc3c2C#Cc2ccccn2)cc1 | – | – | – | · | – | – | · | · | · | · | ·
COc1cccc(CN(C)C(=O)c2ccc(OCC(=O)N3CCOCC3)c(OC)c2)c1 | – | – | – | · | – | – | · | · | · | · | ·
O=C(Nc1ccc(N2CCOCC2)cc1)c1cc2ccccc2o1 | – | – | – | – | 70 | – | – | – | 82 | 69 | –
COc1cccc(-c2nc(CS(=O)(=O)CC(=O)Nc3ccccc3Br)c(C)o2)c1 | – | – | – | · | – | – | · | · | · | · | ·
COc1cc(/C=C2/SC(=O)NC2=O)ccc1OC(=O)c1ccco1 | – | – | 85 | · | 88 | 82 | 58 | 74 | – | 61 | –
COc1ccc(C(=O)Nc2ccc3c(c2)OCCO3)cc1Br | – | – | 61 | · | 72 | 56 | – | – | 80 | 54 | –
COc1ccccc1CNC(=O)C(=O)NCC1OCCCN1S(=O)(=O)c1ccc(F)cc1C (centres undefined) | – | – | – | · | – | – | · | · | · | · | ·
O=C(Nc1nc2c(F)cc(F)cc2s1)c1ccc([N+](=O)[O-])o1 | – | – | – | · | 73 | 69 | – | – | – | – | –
CC1CCc2c(sc(NC(=O)c3ccco3)c2C(=O)O)C1 (centres undefined) | – | – | – | · | 78 | 62 | 78 | 72 | 88 | 66 | 65
O=C(COC(=O)c1ccc(Br)o1)Nc1ncc([N+](=O)[O-])s1 | – | – | – | · | 73.8 | 64.9 | 68.9 | 65.6 | 86.5 | 78.4 | 72.8
Cc1cc(C)c2nc(NC(=O)c3ccc([N+](=O)[O-])o3)sc2c1 | – | – | – | · | – | – | · | · | · | · | ·
O=C(O)/C=C\c1cc2c(cc1[N+](=O)[O-])OCO2 | – | – | – | – | – | – | · | · | · | · | ·
COc1cc(/C=C2\C(=O)N(c3ccc(S(N)(=O)=O)cc3)N=C2C)ccc1OC(=O)c1ccco1 | 57 | – | 70 | – | 76 | – | – | – | – | – | –
COc1cc(/C=C2/SC(=S)N(C)C2=O)ccc1OC(=O)c1ccco1 | – | – | 66 | – | – | – | – | – | – | – | –
COc1ccc(-c2ccc3ccccc3n2)cc1 | – | 58 | 99 | – | 94 | 93 | 92 | 97 | 101 | 95 | 74
O=c1c2ccccc2oc2ccc(-c3ccc4cc[nH]c4c3)cc12 | – | 53 | 62 | · | 50 | 53 | – | – | – | – | –
Nc1ncnc2c1ncn2[C@@H]1O[C@H](C(=O)Nc2cc(C(F)(F)F)cc(C(F)(F)F)c2)[C@@H](O)[C@H]1O | – | – | · | · | · | · | · | · | · | · | ·
COc1ccccc1N1CCN(C(=O)c2ccc3noc(-c4ccccc4)c3c2)CC1 | – | – | · | · | · | · | · | · | · | · | ·
CCN(Cc1ccccc1)c1ccc(/C=C(\C#N)c2ccccn2)cc1 | – | – | – | – | – | – | · | · | · | · | ·
COc1ccc(/C=N/Nc2ncccc2[N+](=O)[O-])c(OC)c1 | – | – | 99 | – | 100 | 97 | 99 | 100 | 104 | 99 | –
O=C(Nc1ncccc1O)c1ccc(OCC2CCCO2)cc1 (centres undefined) | – | – | 51 | · | – | – | – | – | 77 | 82 | –
COc1ccc2occ(C(=O)c3ccc(N)cc3)c2c1 | – | – | 52.8 | · | – | – | 54.8 | 54.4 | 82.4 | – | 64.7
CCOc1cc2c(C#N)c(N3CCCC3)nc(N)c2c(N)n1 | – | – | – | · | – | – | · | · | · | · | ·
CN1CCN(C(=O)c2c(NC(=O)c3ccco3)sc3c2CCC(C(C)(C)C)C3)CC1 (centres undefined) | – | – | – | – | – | – | · | · | · | · | ·
SMILES | SENP8 block-1 | TRAIL sens C8 | SENP7 block | PPC-1+TRAIL kill | SENP6 inh | SENP8 block-2 | SENP8 conf | SENP6 conf | SENP7 confirm | Casp3 select | SENP luc ctr
COc1c(Cl)cc(C(=O)Nc2ccccc2C(=O)O)cc1Cl | – | – | – | – | 76 | 69 | 81 | 79 | 86 | – | 84
O=C1NC[C@@H](CCCCN2CCN(CC3CCCCC3)C(=O)C2=O)N(CC2CCCCC2)C1=O | – | – | · | · | · | · | · | · | · | · | ·
CCCCN(CCCC)Cc1cc(=O)oc2ccc3ccccc3c12 | – | – | · | · | · | · | · | · | · | · | ·
CCCCNC(=O)C1C(c2ccc(OC)cc2)=Nc2ccccc2N1C(=O)c1cccnc1 (centres undefined) | – | – | · | · | · | · | · | · | · | · | ·
COC(=O)Cn1c(O)c(N=NC(=O)CNC(=O)COc2cccc(C)c2)c2ccccc21 | – | – | – | · | – | – | · | · | · | · | ·
Oc1ccc(/C=N/Nc2nccnc2Cl)cc1 | – | – | 99 | – | 97 | 98 | 98 | 99 | 102 | 98 | 98
Cc1cc(C(=O)N/N=C/c2cccc(OC(=O)c3ccco3)c2)n[nH]1 | – | – | – | – | – | – | · | · | · | · | ·
c1ccc(C2Nc3cccc4cccc(c34)N2)cc1 | – | – | – | · | – | – | · | · | · | · | ·
Cc1ccc2oc(-c3cccc(NC(=O)Cc4cccs4)c3)nc2c1 | – | – | 75 | – | – | – | – | – | – | – | –
CCN(CC)c1ccc(/C=N/NC(=O)c2cnccn2)cc1 | – | – | – | – | – | – | · | · | · | · | ·
COc1cccc(C(C)(O)c2nc(-c3cccc(C(C)C)c3)cs2)c1 (centres undefined) | – | – | · | · | · | · | · | · | · | · | ·
CC(OC(=O)c1ccc([N+](=O)[O-])s1)C(=O)Nc1ncc(Cl)cc1Cl (centres undefined) | – | – | – | – | 60.0 | 61.6 | – | – | – | – | –
Cn1c2ccccc2c(=O)c2cc(C#CC3(O)CCCCC3)ccc21 | – | 92.2 | 97.2 | · | 95.7 | 91.7 | – | 57.2 | – | 62.3 | 77.9
Cc1cc(C(=O)Nc2ccccc2C(=O)O)oc1C | – | – | – | · | 64 | – | 68 | 64 | 90 | 88 | 73
O=C1COc2ccc(C(=O)COc3ccc(Cl)cc3Br)cc2N1 | – | – | – | · | – | – | · | · | · | · | ·
O=C(Nc1cccnc1)c1cc(-c2ccc(Br)cc2)on1 | – | – | 83.9 | – | – | – | – | – | – | – | –
Cc1ccc(C(=O)Nc2ccc3c(c2)OCCO3)cc1 | – | 84 | 82 | · | 73 | 72 | – | 76 | 94 | 87 | 79
CCOP(=O)(OCC)C(Nc1ccc(C)cc1)c1ccco1 (centres undefined) | – | – | – | · | – | – | · | · | · | · | ·
Cc1ccc(-c2csc3ncn(CC(=O)NCC(c4ccco4)N4CCCC4)c(=O)c23)cc1 (centres undefined) | – | – | – | · | – | – | · | · | · | · | ·

Bioassay records as filed in PubChem BioAssay.
